High-throughput results from PubChem.
Shown are actives, neighbours in structure and some others; about 2.4% of the full set was active somewhere.
Cruzain Triton = cruzain (T. cruzi) inhibition with detergent | P25779 | purified cruzain, Z-FR-AMC fluorescence, 0.01% Triton | Potency, µM, for the others: max response, negative = inhibition, usual class: inhibitors | hit rate 0.43% among 200,000;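 further: plate controls were neutral wells for no effect and buffer without enzyme for full effect; nearly all actives have a fitted effect of over 40% in size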
Target sequence (P25779 123-467 limits assumed): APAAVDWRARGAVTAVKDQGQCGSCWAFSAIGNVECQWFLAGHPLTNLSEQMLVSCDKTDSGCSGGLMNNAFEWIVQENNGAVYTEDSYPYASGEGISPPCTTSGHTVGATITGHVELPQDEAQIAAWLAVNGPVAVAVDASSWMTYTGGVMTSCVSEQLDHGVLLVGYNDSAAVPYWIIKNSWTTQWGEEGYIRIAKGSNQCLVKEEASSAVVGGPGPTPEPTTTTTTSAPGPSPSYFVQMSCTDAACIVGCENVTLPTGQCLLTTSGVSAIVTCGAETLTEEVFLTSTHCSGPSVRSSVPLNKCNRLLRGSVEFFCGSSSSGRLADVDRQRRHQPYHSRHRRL
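Cruzain (1.5 nM) preincubated 15 min at RT with compound in 100 mM sodium acetate pH 5.5, 5 mM DTT, 0.01% Triton X-100. Reaction started with 2 uM Z-FR-AMC; AMC fluorescence (ex 360/em 450 nm) change over 60 s gave rate.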
Cruzain noTriton = blocks cruzain activity in detergent-free assay; P25779; purified cruzain, Z-FR-AMC fluorescence, no detergent; Potency, µM, for inactives: max response, negative = inhibition, most hits filed as inhibitors; hit rate 2.3% among 200,000;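 further: plate controls were enzyme without inhibitor for no effect and buffer without enzyme for full effect; nearly all actives have a fitted effect of over 40% in size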
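Detergent-free condition (0.00005% Triton X-100) in acetate buffer pH 5.5 with DTT. 1.5 nM enzyme and compound were pre-mixed 15 min, then 2 uM Z-FR-AMC substrate added; reaction progress from fluorescence change between first and third reads (60 s).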
* = called active by the depositor; ? = inconclusive; ! = not confirmed by another sample. The call rests on the fitted dose curve; in most records, active means well fitted curve in the direction sought with a large enough effect; inconclusive means small, poorly fitted or top-dose-only effect, or another doubt; inactive means no such curve, though single readings can be large; an effect the other way counts as inactive or inconclusive. Potency means the concentration at half of the fitted maximal effect.

SMILES	Cruzain Triton	Cruzain noTriton
COc1ccc(/C=C/C(=O)Nc2ccc(-c3nnc4n3CCCCC4)cc2)c(OC)c1	14µM*	-27%
CCN(CC)C(=O)Cn1ncc2c([nH]c3ccc(C)cc32)c1=O	0%	-3%
O=C(CNC(=O)c1ccccc1Cl)OCc1cc(=O)n2ccsc2n1	25µM*	13µM*
CCN(c1ccccc1)c1nnc(NC(=O)Nc2ccccc2F)s1	-3%	-11%
C=CCn1c(=NC(=O)c2sc3ccccc3c2Cl)sc2cc(S(N)(=O)=O)ccc21	-26%	20µM*
CCOC(=O)c1c(NC(=O)c2cc(-c3ccc(Cl)s3)nc3ccccc23)sc(C(N)=O)c1C	1%	-7%
CCn1c(CNC(=O)Cc2ccc(OC)cc2)nnc1SCC(=O)Nc1nccs1	5%	-7%
COc1cc2cc3c4c(cc(OC)c(OC)c4c2cc1OC)CCN3C	-3%	?
CN(C)c1ccc(C(CNS(=O)(=O)c2ccc(F)cc2)c2c[nH]c3ccccc23)cc1 (stereo not given)	-10%	32µM*
Cn1c(-c2ccc(-c3ccccc3)cc2)c[nH]c1=S	-9%	10µM*
Cc1cccc(C)c1NC(=O)Cn1cnc2c(=O)n(C)c(=O)n(C)c21	-5%	-3%
Cc1ncc(COP(=O)(O)O)c(C)c1O	5%	-1%
C[C@@H](C(=O)Nc1ccc2ccccc2c1)[C@H]1C[C@]1(C)[C@H](NS(=O)(=O)c1ccc(-c2ccccc2)cc1)c1ccccc1	1%	3.2µM*
CN(C)c1ccc(C(CNC(=O)c2ccc(C#N)cc2)c2c[nH]c3ccccc23)cc1 (stereo not given)	-11%	?
Cc1cccc(C)c1-n1c(C)cc(/C=N\Nc2ccc([N+](=O)[O-])cn2)c1C	-4%	16µM*
COc1cc(NC(=O)Cn2cc(C(=O)c3ccc(F)cc3)c(=O)c3ccc(C)nc32)cc(OC)c1	-1%	17%
[Cl][Pd][Cl].[S-]C1=C2N=CN[C-]2[NH+]=C[N-]1.[S-]c1ncnc2[nH]cnc12	6%	1%
N#Cc1c(N)nc(SCc2ccncc2)c(C#N)c1-c1cccs1	-6%	25µM*
O=C(COC(=O)CSc1cccc2cccc(Cl)c12)Nc1ncc(C(F)(F)F)cc1Cl	?	25µM*
COc1ccc(C(=O)N2CCN(c3nc4c(C)c(Cl)ccc4s3)CC2)c(OC)c1	-17%	?
NC(=S)N=Nc1c(O)[nH]c2ccc(F)cc12	14µM*	5µM*
Cc1ccc(NC(=O)c2sc3nc4c(cc3c2N)CN(Cc2ccccc2)CC4)cc1	2%	38%
Cc1c(/C=C(\C#N)C(=O)Nc2cccc(Cl)c2)c2ccccc2n1Cc1ccccc1Cl	-1%	1.6µM*
N[C@@H](Cc1nn[nH]n1)C(=O)O	6%	0%
O=C(Cn1c(=O)oc2cc(S(=O)(=O)NCc3ccccc3)ccc21)N(CCO)Cc1ccccc1	-3%	1%
SMILES	Cruzain Triton	Cruzain noTriton
COc1ccccc1CNc1ccc(-c2nc(C(C)C)no2)cc1[N+](=O)[O-]	-4%	?
CCCCOC(=O)/C(C#N)=C\c1ccc(-c2ccc(Cl)cc2)o1	2%	0%
Cc1ccc(N/N=C(/Sc2nnnn2-c2ccccc2)C(=O)c2ccccc2)cc1	-5%	32µM*
COc1ccc(/C=C2\CCCC3C2=NC(=S)NC3c2ccc(OC)cc2)cc1 (stereo not given)	-5%	25µM*
Cc1ccccc1C(=O)Nc1cccc(OCc2cc(=O)n3c4c(sc3n2)CCCC4)c1	-2%	-6%
CN(C)c1ccc(C(=C2C=CC(=[N+](C)C)C=C2)c2ccc(N(C)C)cc2)cc1	-21%	20µM*!
Cc1cccc(C)c1NC(=O)c1nc(SC(C)C)ncc1Cl	-4%	-7%
CCCCN(Cc1ccccc1)C(=O)c1oc(=O)c2ccccc2c1-c1ccc(C)cc1	-9%	?
O=C(COC(=O)c1ccc2ccccc2c1)Nc1ncc(C(F)(F)F)cc1Cl	5%	-5%
COC(=O)c1ccccc1NC(=O)Cc1noc2ccc(C)cc12	-4%	2%
CC(=O)N[C@H](c1ccccc1)[C@@]1(C)C[C@@H]1[C@@H](C)C(=O)Nc1ccc2ccccc2c1	-4%	-4%
Cc1ccccc1NC(=O)c1ccc2c(c1)c(C)c(C)n2Cc1ccccc1	0%	-20%
COc1ccc(NS(=O)(=O)c2cccc(-c3nnc4n3CCCCC4)c2)cc1	4%	10%
O=C(CSc1nc(Nc2ccccc2)c2ccccc2n1)c1ccc(Cl)cc1	-3%	?
Cc1cc(C)c(Cn2c(=O)n(CCCC(=O)NCc3ccc4c(c3)OCO4)c(=O)c3sccc32)c(C)c1	-1%	-10%
CCc1ccccc1NC(=O)Cn1c(=O)n(Cc2ccc(OC)cc2)c(=O)c2oc3ccccc3c21	-1%	1%
